# From paper PMC7862700, “An all-to-all approach to the identification of sequence-specific readers for epigenetic DNA modifications on cytosine”
# Experiments:
# Assay in all cases: DAPPL (digital affinity profiling via proximity ligation, sequencing); 10 mM Tris-HCl pH 7.5, 50 mM NaCl, 1 mM DTT, 4% glycerol, room temperature, 30 min; GST-TFs on glutathione beads, 16-mer random dsDNA library, 0.1% formaldehyde crosslink after washing; high values mean tight binding
# FEV = biological target: T1, FEV (Homo sapiens, UniProt Q99581 1-238); conditions: protein: recombinant; tags: N-terminal GST; dsDNA, one strand shown
# T1 sequence: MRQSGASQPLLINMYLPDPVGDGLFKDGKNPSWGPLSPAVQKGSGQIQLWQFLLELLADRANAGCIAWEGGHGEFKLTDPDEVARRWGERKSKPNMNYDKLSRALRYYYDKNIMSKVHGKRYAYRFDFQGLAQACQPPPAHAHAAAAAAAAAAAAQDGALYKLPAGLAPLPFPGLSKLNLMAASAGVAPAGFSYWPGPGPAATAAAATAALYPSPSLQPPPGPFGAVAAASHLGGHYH
# Outline: (§1)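 A tag-only sample was pooled with DNA-barcoded human transcription factors that had been expressed in yeast as GST fusions and captured on glutathione beads. The pools were incubated for 30 min at room temperature with 200 nmole of a random double-stranded 16-mer DNA library in Tris/NaCl/DTT/glycerol buffer, then washed, crosslinked with 0.1% formaldehyde, proximity-ligated (BsaI/T4 ligase, 1 h, 37 °C), PCR-amplified and sequenced on an Illumina NextSeq500. Binding signal is each hexamer's read frequency for a factor divided by its frequency for the tag-only sample.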
# ETV5 = ETV5 (Homo sapiens, UniProt P41161 1-510); conditions: protein: recombinant; tags: N-terminal GST; dsDNA, one strand shown
# ETV5, sequence (P41161 whole entry): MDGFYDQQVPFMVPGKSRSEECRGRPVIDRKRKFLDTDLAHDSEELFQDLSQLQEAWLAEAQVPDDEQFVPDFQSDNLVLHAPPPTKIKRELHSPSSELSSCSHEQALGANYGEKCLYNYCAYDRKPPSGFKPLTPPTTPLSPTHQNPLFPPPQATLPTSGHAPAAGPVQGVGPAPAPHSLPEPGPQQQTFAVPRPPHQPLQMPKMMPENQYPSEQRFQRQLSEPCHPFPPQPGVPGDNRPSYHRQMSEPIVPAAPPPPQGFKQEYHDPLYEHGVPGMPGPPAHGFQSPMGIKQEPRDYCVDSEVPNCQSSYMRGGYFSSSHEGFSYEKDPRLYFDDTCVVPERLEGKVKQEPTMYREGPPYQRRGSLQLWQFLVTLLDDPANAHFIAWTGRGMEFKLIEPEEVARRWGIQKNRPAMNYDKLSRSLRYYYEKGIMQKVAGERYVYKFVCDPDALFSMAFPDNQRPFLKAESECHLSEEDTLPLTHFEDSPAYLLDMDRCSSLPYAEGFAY
# Outline: as §1
# HSF1 = HSF1 (Homo sapiens, UniProt Q00613 1-529); conditions: protein: recombinant; tags: N-terminal GST; chain copies: 3; dsDNA, one strand shown
# HSF1, sequence (Q00613 whole entry): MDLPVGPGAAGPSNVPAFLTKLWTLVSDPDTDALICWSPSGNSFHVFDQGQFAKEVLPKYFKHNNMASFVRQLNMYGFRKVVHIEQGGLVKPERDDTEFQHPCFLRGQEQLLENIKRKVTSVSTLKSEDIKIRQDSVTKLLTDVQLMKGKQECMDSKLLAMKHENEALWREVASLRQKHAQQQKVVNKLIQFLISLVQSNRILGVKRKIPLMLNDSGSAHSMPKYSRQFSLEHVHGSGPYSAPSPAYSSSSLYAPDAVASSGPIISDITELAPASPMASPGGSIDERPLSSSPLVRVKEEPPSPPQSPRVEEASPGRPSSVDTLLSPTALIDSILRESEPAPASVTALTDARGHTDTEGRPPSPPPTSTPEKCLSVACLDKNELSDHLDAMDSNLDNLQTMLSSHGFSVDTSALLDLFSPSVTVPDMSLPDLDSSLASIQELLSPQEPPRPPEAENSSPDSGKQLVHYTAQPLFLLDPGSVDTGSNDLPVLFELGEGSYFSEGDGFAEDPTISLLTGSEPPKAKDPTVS
# Outline: as §1
# SPIC = biological target: T2, SPIC (Homo sapiens, UniProt Q8N5J4 1-248); conditions: protein: recombinant; tags: N-terminal GST; dsDNA, one strand shown
# T2 sequence: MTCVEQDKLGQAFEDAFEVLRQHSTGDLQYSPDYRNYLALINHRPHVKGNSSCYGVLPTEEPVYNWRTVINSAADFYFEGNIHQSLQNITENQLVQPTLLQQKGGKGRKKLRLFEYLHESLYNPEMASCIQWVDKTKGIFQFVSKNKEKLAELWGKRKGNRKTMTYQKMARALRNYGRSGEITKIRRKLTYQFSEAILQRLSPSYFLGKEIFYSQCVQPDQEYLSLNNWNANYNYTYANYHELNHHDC
# Outline: as §1
# ELF4 = ELF4 (Homo sapiens, UniProt Q99607 1-663); conditions: protein: recombinant; tags: N-terminal GST; dsDNA, one strand shown
# ELF4, sequence (Q99607 whole entry): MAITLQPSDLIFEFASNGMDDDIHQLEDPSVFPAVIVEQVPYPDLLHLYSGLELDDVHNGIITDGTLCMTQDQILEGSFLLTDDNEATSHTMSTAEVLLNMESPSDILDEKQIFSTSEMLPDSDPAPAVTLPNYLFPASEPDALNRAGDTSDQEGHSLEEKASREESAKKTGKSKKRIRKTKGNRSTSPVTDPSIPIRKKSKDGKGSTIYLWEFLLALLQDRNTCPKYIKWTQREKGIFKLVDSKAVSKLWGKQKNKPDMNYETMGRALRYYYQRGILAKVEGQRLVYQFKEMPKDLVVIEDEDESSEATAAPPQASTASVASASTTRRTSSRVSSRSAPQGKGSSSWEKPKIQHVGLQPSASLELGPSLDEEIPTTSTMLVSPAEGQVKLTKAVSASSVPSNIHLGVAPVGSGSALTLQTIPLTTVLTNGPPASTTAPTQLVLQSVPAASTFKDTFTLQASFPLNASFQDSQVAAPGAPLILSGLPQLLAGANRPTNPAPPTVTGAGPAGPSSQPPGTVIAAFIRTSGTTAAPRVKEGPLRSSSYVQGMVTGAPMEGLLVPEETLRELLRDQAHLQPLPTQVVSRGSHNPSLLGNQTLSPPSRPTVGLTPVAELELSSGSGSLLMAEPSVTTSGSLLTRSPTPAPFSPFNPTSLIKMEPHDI
# Outline: as §1
# ELK4 = biological target: T3, ELK4 (Homo sapiens, UniProt P28324-2 1-405); conditions: protein: recombinant; tags: N-terminal GST; dsDNA, one strand shown
# T3 sequence: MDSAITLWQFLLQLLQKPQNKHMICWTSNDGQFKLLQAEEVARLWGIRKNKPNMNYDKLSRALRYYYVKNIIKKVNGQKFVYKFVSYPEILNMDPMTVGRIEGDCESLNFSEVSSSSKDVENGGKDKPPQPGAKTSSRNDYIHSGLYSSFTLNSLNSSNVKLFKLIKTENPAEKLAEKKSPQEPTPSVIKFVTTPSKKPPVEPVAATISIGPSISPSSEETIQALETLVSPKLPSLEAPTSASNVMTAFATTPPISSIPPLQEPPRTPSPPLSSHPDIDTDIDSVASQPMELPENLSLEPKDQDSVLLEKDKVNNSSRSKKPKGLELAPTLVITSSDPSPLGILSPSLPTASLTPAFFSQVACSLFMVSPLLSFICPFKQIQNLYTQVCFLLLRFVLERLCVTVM
# Outline: as §1
# ETV2 = biological target: T4, ETV2 (Homo sapiens, UniProt O00321 1-342); conditions: protein: recombinant; tags: N-terminal GST; dsDNA, one strand shown
# T4 sequence: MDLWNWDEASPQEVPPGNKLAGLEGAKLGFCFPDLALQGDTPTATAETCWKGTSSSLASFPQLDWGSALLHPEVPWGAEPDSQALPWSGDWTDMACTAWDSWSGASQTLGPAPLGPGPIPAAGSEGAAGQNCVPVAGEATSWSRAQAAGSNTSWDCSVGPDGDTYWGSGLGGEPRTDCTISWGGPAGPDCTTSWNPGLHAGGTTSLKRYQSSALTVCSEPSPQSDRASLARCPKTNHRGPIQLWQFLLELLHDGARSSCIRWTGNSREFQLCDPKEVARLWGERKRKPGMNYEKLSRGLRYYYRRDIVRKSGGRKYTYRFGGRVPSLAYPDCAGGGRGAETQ
# Outline: as §1
# ELF3 = biological target: T5, ELF3 (Homo sapiens, UniProt P78545 1-371); conditions: protein: recombinant; tags: N-terminal GST; dsDNA, one strand shown
# T5 sequence: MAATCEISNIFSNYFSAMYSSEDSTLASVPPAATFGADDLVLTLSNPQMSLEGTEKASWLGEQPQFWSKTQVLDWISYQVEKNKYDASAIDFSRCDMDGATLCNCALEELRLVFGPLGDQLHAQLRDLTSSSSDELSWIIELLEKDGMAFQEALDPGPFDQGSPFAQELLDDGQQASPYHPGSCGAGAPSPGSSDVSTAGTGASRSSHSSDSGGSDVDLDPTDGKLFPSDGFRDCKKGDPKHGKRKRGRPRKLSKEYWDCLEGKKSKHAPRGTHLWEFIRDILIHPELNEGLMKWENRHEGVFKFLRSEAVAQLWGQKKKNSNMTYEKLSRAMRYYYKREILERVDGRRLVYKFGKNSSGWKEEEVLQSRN
# Outline: as §1
# CRX = CRX (Homo sapiens, UniProt O43186 1-299); conditions: protein: recombinant; tags: N-terminal GST; dsDNA, one strand shown
# CRX, sequence (O43186 whole entry): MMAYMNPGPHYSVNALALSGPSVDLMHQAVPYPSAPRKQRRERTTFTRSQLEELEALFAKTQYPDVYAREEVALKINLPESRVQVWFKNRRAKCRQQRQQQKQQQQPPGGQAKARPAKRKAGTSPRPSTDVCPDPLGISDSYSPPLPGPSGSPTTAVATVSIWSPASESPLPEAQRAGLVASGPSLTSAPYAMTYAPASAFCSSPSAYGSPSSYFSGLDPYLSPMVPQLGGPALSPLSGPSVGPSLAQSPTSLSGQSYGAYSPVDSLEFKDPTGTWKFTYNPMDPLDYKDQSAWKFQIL
# Outline: as §1
# ETV1 = ETV1 (Homo sapiens, UniProt P50549 1-477); conditions: protein: recombinant; tags: N-terminal GST; dsDNA, one strand shown
# ETV1, sequence (P50549 whole entry): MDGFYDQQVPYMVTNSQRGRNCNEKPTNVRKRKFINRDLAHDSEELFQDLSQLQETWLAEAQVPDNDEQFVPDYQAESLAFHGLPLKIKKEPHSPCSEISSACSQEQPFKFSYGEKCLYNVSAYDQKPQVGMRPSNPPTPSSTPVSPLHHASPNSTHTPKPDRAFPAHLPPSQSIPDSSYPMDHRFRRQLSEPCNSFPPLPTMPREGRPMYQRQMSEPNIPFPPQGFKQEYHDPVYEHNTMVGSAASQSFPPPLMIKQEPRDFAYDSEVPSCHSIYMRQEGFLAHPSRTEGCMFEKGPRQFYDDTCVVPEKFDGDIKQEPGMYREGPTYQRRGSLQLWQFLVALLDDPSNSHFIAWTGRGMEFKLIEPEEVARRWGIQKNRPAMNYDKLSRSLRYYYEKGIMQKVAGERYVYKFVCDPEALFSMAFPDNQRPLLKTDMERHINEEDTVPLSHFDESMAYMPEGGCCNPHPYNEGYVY
# Outline: as §1
# ERF = biological target: T6, ERF (Homo sapiens, UniProt P50548 1-548); conditions: protein: recombinant; tags: N-terminal GST; dsDNA, one strand shown
# T6 sequence: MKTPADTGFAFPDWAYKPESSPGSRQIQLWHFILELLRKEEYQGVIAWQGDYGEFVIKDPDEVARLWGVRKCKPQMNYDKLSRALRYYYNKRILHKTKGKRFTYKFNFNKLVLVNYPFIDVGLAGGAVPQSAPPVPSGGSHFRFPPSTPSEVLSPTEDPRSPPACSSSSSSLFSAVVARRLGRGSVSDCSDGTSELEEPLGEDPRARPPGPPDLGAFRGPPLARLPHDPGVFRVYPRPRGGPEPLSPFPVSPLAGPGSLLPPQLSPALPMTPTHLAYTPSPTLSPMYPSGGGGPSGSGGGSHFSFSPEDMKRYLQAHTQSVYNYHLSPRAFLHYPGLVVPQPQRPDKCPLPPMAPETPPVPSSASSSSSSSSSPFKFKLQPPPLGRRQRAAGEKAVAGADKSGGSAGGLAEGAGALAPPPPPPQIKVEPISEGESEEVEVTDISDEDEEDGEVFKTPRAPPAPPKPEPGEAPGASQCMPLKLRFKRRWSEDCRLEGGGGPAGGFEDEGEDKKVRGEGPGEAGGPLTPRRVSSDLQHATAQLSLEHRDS
# Outline: as §1
# ETV3L = biological target: T7, ETV3L (Homo sapiens, UniProt Q6ZN32 1-361); conditions: protein: recombinant; tags: N-terminal GST; dsDNA, one strand shown
# T7 sequence: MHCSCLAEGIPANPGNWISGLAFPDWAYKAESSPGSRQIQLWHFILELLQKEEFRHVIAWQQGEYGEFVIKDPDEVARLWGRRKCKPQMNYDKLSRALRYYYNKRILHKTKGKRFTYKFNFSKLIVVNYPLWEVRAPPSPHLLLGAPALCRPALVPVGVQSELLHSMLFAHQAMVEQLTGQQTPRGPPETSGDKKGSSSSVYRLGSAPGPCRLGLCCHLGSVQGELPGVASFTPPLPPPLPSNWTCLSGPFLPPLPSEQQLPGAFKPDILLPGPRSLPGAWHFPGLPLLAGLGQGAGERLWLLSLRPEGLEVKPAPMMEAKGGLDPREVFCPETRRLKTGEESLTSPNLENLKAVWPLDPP
# Outline: as §1
# ETS2 = biological target: T8, ETS2 (Homo sapiens, UniProt P15036 1-469); conditions: protein: recombinant; tags: N-terminal GST; dsDNA, one strand shown
# T8 sequence: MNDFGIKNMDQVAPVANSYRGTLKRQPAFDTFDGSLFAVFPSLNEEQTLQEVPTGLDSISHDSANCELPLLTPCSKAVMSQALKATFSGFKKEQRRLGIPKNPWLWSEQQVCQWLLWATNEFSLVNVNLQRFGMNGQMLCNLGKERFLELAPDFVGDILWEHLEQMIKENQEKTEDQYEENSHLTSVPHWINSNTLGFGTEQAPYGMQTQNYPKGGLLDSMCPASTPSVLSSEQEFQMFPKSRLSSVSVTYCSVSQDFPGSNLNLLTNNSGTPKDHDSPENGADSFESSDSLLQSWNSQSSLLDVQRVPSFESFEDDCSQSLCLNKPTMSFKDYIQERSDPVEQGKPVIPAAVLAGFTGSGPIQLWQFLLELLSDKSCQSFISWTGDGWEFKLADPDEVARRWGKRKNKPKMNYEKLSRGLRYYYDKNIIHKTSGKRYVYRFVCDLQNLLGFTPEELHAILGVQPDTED
# Outline: as §1
# SPDEF = biological target: T9, SPDEF (Homo sapiens, UniProt O95238 1-335); conditions: protein: recombinant; tags: N-terminal GST; dsDNA, one strand shown
# T9 sequence: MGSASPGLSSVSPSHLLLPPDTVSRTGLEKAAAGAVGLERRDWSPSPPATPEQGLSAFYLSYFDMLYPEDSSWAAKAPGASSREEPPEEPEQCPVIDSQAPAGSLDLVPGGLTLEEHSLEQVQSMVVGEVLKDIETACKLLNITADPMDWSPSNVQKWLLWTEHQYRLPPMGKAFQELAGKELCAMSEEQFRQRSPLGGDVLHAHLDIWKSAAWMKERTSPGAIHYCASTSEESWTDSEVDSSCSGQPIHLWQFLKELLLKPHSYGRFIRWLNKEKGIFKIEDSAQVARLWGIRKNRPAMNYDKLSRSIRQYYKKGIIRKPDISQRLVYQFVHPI
# Outline: as §1
# ETV7 = biological target: T10, ETV7 (Homo sapiens, UniProt Q9Y603 1-341); conditions: protein: recombinant; tags: N-terminal GST; dsDNA, one strand shown
# T10 sequence: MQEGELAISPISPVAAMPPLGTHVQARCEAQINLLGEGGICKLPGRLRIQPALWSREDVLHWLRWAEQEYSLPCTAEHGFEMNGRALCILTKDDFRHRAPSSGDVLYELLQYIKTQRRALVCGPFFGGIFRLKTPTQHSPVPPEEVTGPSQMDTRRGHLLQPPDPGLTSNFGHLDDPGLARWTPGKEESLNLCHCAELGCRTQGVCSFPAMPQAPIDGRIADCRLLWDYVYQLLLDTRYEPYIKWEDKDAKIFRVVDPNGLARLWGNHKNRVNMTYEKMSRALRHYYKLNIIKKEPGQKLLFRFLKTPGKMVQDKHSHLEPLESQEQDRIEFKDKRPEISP
# Outline: as §1
# ELF5 = biological target: T11, ELF5 (Homo sapiens, UniProt Q9UKW6-2 1-255); conditions: protein: recombinant; tags: N-terminal GST; dsDNA, one strand shown
# T11 sequence: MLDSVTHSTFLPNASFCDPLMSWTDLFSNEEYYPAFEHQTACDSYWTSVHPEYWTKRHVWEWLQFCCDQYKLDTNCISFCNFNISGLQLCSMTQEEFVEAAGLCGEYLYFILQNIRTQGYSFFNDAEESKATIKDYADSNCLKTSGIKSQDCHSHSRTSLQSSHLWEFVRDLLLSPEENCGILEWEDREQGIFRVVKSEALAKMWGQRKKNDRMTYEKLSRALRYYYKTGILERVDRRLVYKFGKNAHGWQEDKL
# Outline: as §1
# ETV3 = biological target: T12, ETV3 (Homo sapiens, UniProt P41162-2 1-143); conditions: protein: recombinant; tags: N-terminal GST; dsDNA, one strand shown
# T12 sequence: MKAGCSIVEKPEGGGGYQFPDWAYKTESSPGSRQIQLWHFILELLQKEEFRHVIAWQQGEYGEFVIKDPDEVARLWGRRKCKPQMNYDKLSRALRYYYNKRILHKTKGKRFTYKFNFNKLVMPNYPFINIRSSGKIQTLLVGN
# Outline: as §1
# ETV6 = ETV6 (Homo sapiens, UniProt P41212 1-452); conditions: protein: recombinant; tags: N-terminal GST; dsDNA, one strand shown
# ETV6, sequence (P41212 whole entry): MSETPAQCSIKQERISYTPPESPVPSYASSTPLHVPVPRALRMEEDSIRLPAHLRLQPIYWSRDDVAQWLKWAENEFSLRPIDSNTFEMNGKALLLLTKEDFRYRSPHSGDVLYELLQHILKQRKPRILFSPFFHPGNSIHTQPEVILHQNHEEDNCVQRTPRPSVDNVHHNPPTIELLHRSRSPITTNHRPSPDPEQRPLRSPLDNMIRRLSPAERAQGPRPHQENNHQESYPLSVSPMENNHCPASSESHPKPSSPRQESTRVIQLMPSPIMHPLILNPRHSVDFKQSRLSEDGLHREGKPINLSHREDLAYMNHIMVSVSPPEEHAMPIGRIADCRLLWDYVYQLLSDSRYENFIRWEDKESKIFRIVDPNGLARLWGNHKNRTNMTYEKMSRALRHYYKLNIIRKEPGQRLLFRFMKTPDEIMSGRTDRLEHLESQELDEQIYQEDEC
# Outline: as §1
sequence,measurement,setting,value
ATCTGA,binding signal,FEV,"1.1 fold enrichment (6-mer frequency, TF over GST control)"
same,binding signal,ETV5,"1.07 fold enrichment (6-mer frequency, TF over GST control)"
same,binding signal,HSF1,"1.16 fold enrichment (6-mer frequency, TF over GST control)"
same,binding signal,SPIC,"1.21 fold enrichment (6-mer frequency, TF over GST control)"
same,binding signal,ELF4,"1.09 fold enrichment (6-mer frequency, TF over GST control)"
same,binding signal,ELK4,"1.2 fold enrichment (6-mer frequency, TF over GST control)"
same,binding signal,ETV2,"1.01 fold enrichment (6-mer frequency, TF over GST control)"
same,binding signal,ELF3,"1.12 fold enrichment (6-mer frequency, TF over GST control)"
same,binding signal,CRX,"1.4 fold enrichment (6-mer frequency, TF over GST control)"
same,binding signal,ETV1,"1.24 fold enrichment (6-mer frequency, TF over GST control)"
same,binding signal,ERF,"1.2 fold enrichment (6-mer frequency, TF over GST control)"
same,binding signal,ETV3L,"1.19 fold enrichment (6-mer frequency, TF over GST control)"
same,binding signal,ETS2,"1.17 fold enrichment (6-mer frequency, TF over GST control)"
same,binding signal,SPDEF,"1.1 fold enrichment (6-mer frequency, TF over GST control)"
same,binding signal,ETV7,"1.04 fold enrichment (6-mer frequency, TF over GST control)"
same,binding signal,ELF5,"1.08 fold enrichment (6-mer frequency, TF over GST control)"
same,binding signal,ETV3,"1.06 fold enrichment (6-mer frequency, TF over GST control)"
same,binding signal,ETV6,"1.13 fold enrichment (6-mer frequency, TF over GST control)"
